Experimental data as given in PubChem BioAssay AID1956 (SRMLSC, 2009).
In all, about 220,000 compounds went through this assay and about 10 (0.005%) were called active. Cut-off read from the data, not from the text of the source: active = maximum fold increase above about 1.5; inconclusive = no clear call, values can overlap the other calls; inactive = below that; tested in PC3 cells. The list is a sample of the results.

experiment: enhancers of HSV replication in host cells, fold increase, host cell viability (AID 1956); details: HSV replication augmentation in cells; fold increase: measured here: primary screen fold increase 10 uM, at 10 µM, stronger effect = higher value; maximum fold increase: at 0.098 µM, stronger effect = higher value; viability: measured here: host cell viability series, at 25 µM, stronger effect = lower value

Row | Compound | fold increase | outcome
1 | Cc1cc(C)nc(NC(=O)/C=C/c2ccc(Cl)cc2)n1 | 0.99 | inactive
2 | S=C(NNC(=S)NC1CC2C=CC1C2)NC1CC2C=CC1C2 (configuration not stated) | 0.93 | inactive
3 | CCCCN1C(N)=NC[C@@H]1CC1CCCCC1 | 0.8 | inactive
4 | C=CCC1(C(=O)N(C)Cc2ccccc2)CCN(C(=O)OC(C)(C)C)CC1 | 0.96 | inactive
5 | NC(=O)C1=C[C@@H](c2csc3ccccc23)C[C@@H](OCc2ccc(CO)cc2)O1 | 0.78 | inactive
6 | COC(C[C@H](O)CC(=O)[C@@H](C)OCc1ccccc1)OC | 0.76 | inactive
7 | CCCOc1ccc(Cl)cc1Nc1nc(NCCO)nc(N2CCCC2)n1 | 0.59 | inactive
8 | CC1(c2nnc(-c3ccncc3)o2)CC(c2cccnc2)=NO1 (configuration not stated) | 0.69 | inactive
9 | Cc1cc(Cl)ccc1NNC(=O)c1snnc1C | 1.06 | inactive
10 | CCC1(CC)C(=O)C2=C3C1[C@H](C(=O)OC)C=C(C(=O)OC)C[C@H]3[C@H]1C(=O)N(Cc3ccccc3)C(=O)[C@H]1[C@H]2C (some centres not stated) | 0.96 | inactive
11 | CCC(C)N1C(=S)SC(C)(C)C1N(O)C(=O)NC1CCCCC1 (configuration not stated) | 0.99 | inactive
12 | NC(=O)CC(NC(=O)Cc1cccc2ccccc12)c1ccc(NCc2cc(F)ccc2F)c([N+](=O)[O-])c1 (configuration not stated) | 0.77 | inactive
13 | CC1(C)C=Cc2c(ccc3c2OC[C@@H](c2ccc(O)cc2O)C3)O1 | 0.67 | inactive
14 | Nc1nc(O)c(CC(=O)O)s1 | 1.21 | inactive
15 | Clc1ccc2nc(-c3ccccc3)nc(C(Cl)Cl)c2c1 | 0.64 | inactive
16 | CCCCN1C(N)=NC[C@@H]1Cc1ccccc1 | 0.87 | inactive
17 | Cc1nnc(SC(C(=O)c2ccccc2)c2ccccc2)[nH]c1=O (configuration not stated) | 0.88 | inactive
18 | CN1CCc2nc(SC(C(=O)O)c3ccccc3)c(C#N)c(-c3cccs3)c2C1 (configuration not stated) | 0.99 | inactive
19 | C/C(=N\Nc1cccc(C(=O)O)c1)c1ccc2c(c1)Nc1ccccc1S2 | 1.22 | inactive
20 | O=C(NCc1ccccc1)c1onc(CSc2ccncc2)c1C(=O)NCc1ccccc1 | 0.71 | inactive
21 | O=C(N/N=C\c1cc(Br)c(Br)o1)C1COc2ccccc2O1 (configuration not stated) | 1.28 | inactive
22 | CC(C)c1cc(CN2CCOCC2)cc(C(C)C)c1O | 1.06 | inactive
23 | CC(C)=CCc1c(O)c(CC=C(C)C)c2occ(-c3ccc(O)cc3)c(=O)c2c1O | 0.74 | inactive

Row | Compound | fold increase | outcome
24 | CN(C)CCCN(Cc1cc2cc3c(cc2[nH]c1=O)OCCO3)C(=O)NC1CCCCC1 | 0.89 | inactive
25 | C/C(CC(C)C)=N\Oc1nc(C)cc(C)n1 | 0.9 | inactive
26 | COc1ccc(Nc2cc(=O)n(-c3ccccc3)c3c2c(=O)n(C)c(=O)n3C)cc1 | 1.09 | inactive
27 | NC(=O)C1=C[C@@H](c2ccc3c(c2)OCO3)C[C@@H](OCCCCO)O1 | 0.58 | inactive
28 | O=C(NCC1CC1)c1onc(CSc2ccccc2)c1C(=O)NCC1CC1 | 1.02 | inactive
29 | Cc1ccc(S(=O)(=O)N2CCN(C(=O)COC(=O)c3c(C)noc3C)CC2)c(C)c1 | 0.83 | inactive
30 | COc1ccc(CN2CC[C@H]3C=CC[C@@H](C(=O)N4CCOCC4)[C@H]3C2=O)cc1OC | 0.78 | inactive
31 | Brc1ccc(-c2n(-c3ccccn3)c3ccccc3[n+]2-c2ccccn2)cc1 | 1.03 | inactive
32 | Cc1[nH]n(C)c(=O)c1N=Nc1ccc(S(C)(=O)=O)cc1 | 1.01 | inactive
33 | O=C(CC(c1ccccc1)c1cc(Cl)ccc1O)NCCN1CCOCC1 (configuration not stated) | 0.85 | inactive
34 | COC(=O)c1c(-c2ccsc2)oc2ccc(-c3cc(OC)c(OC)c(OC)c3)cc12 | 1.05 | inactive
35 | Cc1cccc(NC(=O)c2ccc([N+](=O)[O-])o2)c1 | 0.66 | inactive
36 | C=CC1C(OC2OC(CO)C(O)C(O)C2O)OC=C(C(=O)OC)C1CC1CC(=O)CC(CC(=O)CCc2ccc(O)cc2)O1 (configuration not stated) | 1.03 | inactive
37 | O=C(N/N=C/c1cccc2cccnc12)[C@H]1C[C@@H]1c1ccccc1 | 0.97 | inactive
38 | COCCn1c(SCC(=O)c2[nH]c(C)c(C(C)=O)c2C)nc2ccccc2c1=O | 0.86 | inactive
39 | CC#CC[N+](C)(C)CCCCCC | 1.26 | inactive
40 | O=C(NCc1ccccc1)C1=C[C@@H](c2ccccc2)C[C@@H](OCCCCO)O1 | 0.94 | inactive
41 | O=C(COc1ccc([N+](=O)[O-])cc1Cl)Nn1cnnc1 | 0.85 | inactive
42 | COc1ccc(/C=C/C(=O)Nc2ccc(C)cc2)cc1S(=O)(=O)N1CCOCC1 | 0.88 | inactive
43 | CC1(C)S[C@@H]2[C@H](NC(=O)COc3ccccc3)C(=O)N2C1C(=O)OCc1ccccc1 (some centres not stated) | 0.86 | inactive
44 | NC(=O)c1nnsc1-c1ccc(-c2snnc2C(N)=O)cc1 | 0.97 | inactive
45 | O=[N+]([O-])C(=c1ccc2c(c1)N1C3=C(CCCC3)CC3CCCCC31N=2)[N+](=O)[O-] (configuration not stated) | 1.07 | inactive
46 | Cc1ccc(-c2nc(SCC(=O)Nc3ccccc3OC(F)F)c3c(C)c(C(=O)O)sc3n2)cc1 | 0.92 | inactive
